# HT1080-NT tox = kills 2HG-producing HT-1080-NT fibrosarcoma cells; HT-1080-NT fibrosarcoma viability, CellTiter-Glo ATP luminescence, 48 h; Potency, µM (titrated, usually from 46.1 µM), actives largely listed as cytotoxic; actives 1.6% (n = 360,000); AID 686970;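 further: NT is the 2HG producing partner of a matched IDH1 knockdown line; nearly all actives have a fitted effect of over 55% in size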
#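 Toxicity toward the 2HG-producing NT line was scored as %Activity, normalised to DMSO and no-cell wells, from CellTiter-Glo luminescence after 48 hours' treatment.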
# IL1B secr inh = inflammasome signaling inhibition, IL-1 beta readout; actives 4.7% (n = 360,000); activity change, % at 57.5 µM; THP-1 LPS/ATP IL-1B secretion, AlphaLISA, 16 h; hits give low values; in the data active means activity change below about -50%; inconclusive means mostly about -30% to -49%
#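 Secreted IL-1B measured by AlphaLISA bead assay after 16 h compound exposure of THP-1 cells; compounds (final up to 57.5 uM) added 1 h before LPS (250 ng/mL) and ATP (1.25 mM) stimulation; lower signal means less secretion.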
# DT40 TDP1 no CPT = qHTS for Inhibitors of human tyrosyl-DNA phosphodiesterase 1 (TDP1): qHTS in cells in absence of CPT | DT40 Tdp1-/- hTDP1 cells, no CPT, ATP luminescence, 48 h | actives 15% (n = 420,000) | Potency, µM (titrated, usually from 46.2 µM), actives largely listed as inhibitors; further: nearly all actives have a fitted effect of over 55% in size
#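 Stably hTDP1-transfected Tdp1-null chicken DT40 cells were treated with library compounds minus camptothecin and grown for at least 48 hr at 37 °C, after which cellular ATP was quantified by luminescence.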
# HT1080 IDH1KD tx = HT-1080 IDH1 knockdown cell toxicity (counter line); HT-1080 IDH1 knockdown viability, ATP luminescence, 48 h; Potency, µM (highest dose often 46.1 µM), usual class: cytotoxic; actives 2% (n = 360,000)
#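 % activity derives from luminescence (CellTiter-Glo), normalised to DMSO and no-cell wells. HT-1080-IDH1KD cells, 750/well, had 48 h compound exposure at 37 °C.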
# DT40 TDP1 CPT = DT40-hTDP1 cell growth loss with CPT; chicken DT40 Tdp1-/-;hTDP1 cells + 20 nM CPT, ATP luminescence, 48 h; Potency, µM (highest dose often 46.2 µM), hits mostly inhibitors; actives 12% (n = 420,000); AID 686979; further: nearly all actives have a fitted effect of over 55% in size
#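 Chicken DT40 Tdp1-/- cells complemented with human TDP1, 400 cells/well, exposed to compounds plus 20 nM camptothecin for at least 48 h at 37 C; viability read as ATP content by CellTiter-Glo luminescence.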
# A number is an active result; . = inactive; ? = inconclusive; / = no result given; [ ] = dose if it differs, or a comment. Compounds with a hit are over-represented: about 19% of the library has one in this group of screens. Unless noted, the call rests on the fitted dose curve; in most records, active means well fitted curve in the direction sought with a large enough effect; inconclusive means small, poorly fitted or top-dose-only effect, or another doubt; inactive means no such curve, though single readings can be large; an effect the other way counts as inactive or inconclusive.
SMILES,HT1080-NT tox,IL1B secr inh,DT40 TDP1 no CPT,HT1080 IDH1KD tx,DT40 TDP1 CPT
CCOC(=O)c1oc2nc(CC(C)C)c3c(c2c1N)CCC3,.,?,15µM,.,?
O=S1(=O)N[C@H](c2ccccc2)C[C@H](c2ccc(C(F)(F)F)cc2)O1,.,.,?,.,15µM
COC(=O)[C@]12CCCCC=C1N(Cc1ccc3c(c1)OCO3)C(=O)[C@H](CC(=O)NCC1CCCCC1)C2,.,.,?,.,?
CCC(=O)Nc1c2c(nn1-c1cccc(Cl)c1)CSC2,.,.,0.73µM,.,.
CCCN(C(=O)c1cccc(-n2cccc2)c1)c1c(N)n(Cc2ccccc2)c(=O)[nH]c1=O,.,.,.,.,.
CCC1(CC)Cc2ccccc2-c2nc(CN(C)C)[nH]c(=O)c21,?,.,16µM,.,?
CC(C)(C)C1CCC(=NNc2ccc(S(N)(=O)=O)cc2[N+](=O)[O-])CC1 (centres undefined),?,-87,21µM,18µM,16µM
O=C(NNC(=S)NC(=O)c1ccccc1[N+](=O)[O-])c1ccc(Cl)cc1Cl,.,.,?,.,?
COc1ccc(S(=O)(=O)Cc2ccc(C(=O)NC3CCC(C)CC3)o2)cc1 (centres undefined),.,.,?,.,.
O=S(=O)(Nc1cc(Cl)ccc1-n1cncn1)c1cc(Br)ccc1Br,?,-54.2,5.8µM,?,25.9µM
CCn1cc(C(=O)OCC(=O)Nc2cc(OC)cc(OC)c2)c(=O)c2ccc(C)nc21,/,/,.,/,.
O=c1[nH]c2ccccc2n1C1=CCCC1,.,.,?,.,.
CCOc1ccc(C(=O)NC(Cc2ccccc2)C(=O)OC)cc1 (centres undefined),.,.,.,.,.
CCCCCN(C(=O)CCC(=O)OCc1cc(C)ccc1C)c1c(N)n(CCCC)c(=O)[nH]c1=O,.,-63,26µM,.,23µM
COc1ccc(C2(c3ccc(OC)cc3)NC(=O)N(CC(=O)Nc3ccc(C(=O)N(C)C)cc3)C2=O)cc1,.,.,.,.,.
CCOC(=O)c1noc2ncnc(N3CCN(c4cccc(C(F)(F)F)c4)CC3)c12,/,/,13µM,/,16µM
NC(=S)Cc1ccc(Cl)cc1Cl,.,.,.,.,.
CCOC(=O)Cc1csc(NC(=O)/C=C\c2ccccc2)n1,.,.,?,.,?
CNc1snc(C)c1C(=O)OCC(=O)N(C)Cc1ccccc1,.,.,18.4µM,.,14.6µM
CN(C)Cc1ccccc1-c1nc(NCc2cccs2)c2ccccc2n1,/,/,21µM,/,21µM
COc1cccc(CCNC(=O)c2cc(COc3cccc(OC)c3)on2)c1,.,.,16.4µM,.,?
COc1cccc(/C=N/NC(=O)c2c(C)nc3ccc(Cl)cn23)c1OC,.,.,?,.,16µM
Cc1ccc2c(/C=C/c3ccc(N(C)C)cc3)ccnc2c1C,/,/,?,/,13µM
Cc1ccc(-c2nc(-c3ccccn3)no2)cc1[N+](=O)[O-],.,.,23µM,.,?
CCOC(=O)c1c(NC(=O)C(C)Sc2cn(CCNC(=O)c3ccc(OC)cc3)c3ccccc23)sc2c1CCC2 (centres undefined),/,/,?,/,21µM
SMILES,HT1080-NT tox,IL1B secr inh,DT40 TDP1 no CPT,HT1080 IDH1KD tx,DT40 TDP1 CPT
O=[N+]([O-])c1ccc(/C=N/n2cnc3ccccc32)s1,?,-74,3.7µM,?,3.7µM
O=C(Nc1ccc(OC(F)(F)F)cc1)C(NS(=O)(=O)c1cccc2nsnc12)c1ccccc1 (centres undefined),/,/,?,/,16µM
S=c1[nH]nc(COc2ccccc2)n1/N=C/C(Cl)=C/c1ccccc1,?,-91.2,16.4µM,?,23.1µM
Cc1cccc(OCCCC(=O)NC2CCCCC2)c1,.,.,.,.,.
COC(=O)c1cccc(CN2C(=O)SC(Nc3ccc(Br)cc3)C2=O)c1 (centres undefined),/,/,.,/,.
CC(C)C(NS(=O)(=O)c1cccc(C(F)(F)F)c1)C(=O)N1CCc2ccccc2C1 (centres undefined),.,.,.,.,?
CCOC(=O)c1c(NC(=O)C(C)Sc2cn(C)c3ccccc23)sc2c1CCC2 (centres undefined),.,.,?,.,?
CCNc1nc(C(=O)O)nc(N2CCOCC2)n1,.,.,.,.,.
O=C(O)c1ccc(OCC(F)(F)F)nc1,.,.,.,.,.
O=c1[nH]cc([N+](=O)[O-])cc1Br,.,.,?,.,21µM
COc1ccc2c(c1)CCC1=C2NC(=S)NC1c1ccc(N(C)C)cc1 (centres undefined),.,.,16µM,.,?
c1ccc(-c2nnc(-c3ccccn3)nc2NC2CCCCC2)cc1,?,.,5.8µM,?,6.5µM
COc1ccc2[nH]c(-c3ccc(C)cc3)cc(=O)c2c1,?,.,16µM,23µM,13µM
COc1ccc(/C=C/C(=O)Nc2cc(C(F)(F)F)ccc2Cl)cc1OC,.,?,?,.,29µM
CC(C)CN(C[C@@H](OP(=O)(O)O)[C@H](Cc1ccccc1)NC(=O)O[C@H]1CCOC1)S(=O)(=O)c1ccc(N)cc1,/,/,.,/,.
COc1ccc(OC)c(C(=O)COC(=O)c2ccccc2O)c1,.,.,.,.,.
COc1ccc(-c2c(-c3ccccc3)c(C(=O)C(=O)NCCCN(C)C)n3ccc4cc(OC)c(OC)cc4c23)cc1OC,?,.,18µM,?,3.3µM
CC(C)c1cc(NCCOCCO)n2c(nc3ccccc32)c1C#N,.,.,?,.,.
CSc1ncc2c(n1)-c1ccccc1N(Cc1ccc(F)cc1)S2(=O)=O,/,/,.,/,.

# Assay outcomes deposited in PubChem BioAssay by National Center for Advancing Translational Sciences (NCATS).
